Here are results for 105 compounds from PubChem BioAssay AID623868 (Vanderbilt High Throughput Screening Facility, 2012).

SMILES strings stand for the structures. Among all 2,100 compounds or so, about 760 (36%) were called active.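 How the source made its calls: active means thallium-flux fluorescence traces judged by eye to show enhanced or reduced glutamate response, manual score 1 or -1, so both directions (some results past the limit were not filed as active); inactive means the rest, including fluorescent or raised-baseline compounds.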 These entries were drawn from the full list.

This test is described as follows: non-GIRK thallium flux modulation in mGlu8 cells, confirmation, counter-screen for GIRK activator project, cell-based, HEK-293 rmGlu8, no GIRK (AID 623868).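 Further: extra codes mark interference with 3 for fluorescent and 4 for baseline rise.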 The note with it: thallium flux fluorescence, at 10 µM, actives lie on both sides, codes: 1 enhancer, -1 blocker, 0 none, thallium stimulus containing EC20 glutamate. On the technique in general: The purpose of a counterscreen is to sort out artefacts and off-target activity.
As to `Cc1ccnc(NC(=S)NC(=O)c2cccs2)c1`, the manual score is 1 (active). In the case of `CN(CC(=O)Nn1cnnc1)S(=O)(=O)c1ccc(Br)cc1` it was 0 (inactive); in that of `CC(/C=N/n1c(COc2ccccc2)n[nH]c1=S)=C\c1ccccc1`, 0 (inactive); in that of `CN1C2C=C3C(C#N)=C(N)C(C#N)(C#N)[C@@H](c4ccsc4)[C@@H]3C1CC2` (stereo not given in full), 0 (inactive). For `N#C/C(=C\c1ccc(N2CCOCC2)o1)c1nc2ccccc2[nH]1`, the manual score is 3 (inactive).

As to `CCCC1=C(C(=O)OCC)C(c2ccc(F)cc2)n2ncnc2N1` (stereo not given), the manual score is -0.5 (inactive). Take `Cc1cccc(NC(=S)NNC(=O)c2csc3c2CCCC3)c1`: the manual score was 1 (active). With `Cc1cccc(C)c1NC(=O)C(NC(=O)c1ccccn1)c1ccc([N+](=O)[O-])cc1` (stereo not given), the manual score was 0 (inactive). With `C=CCOc1ccc(/C(O)=C2/C(=O)C(=O)N(CCCN3CCOCC3)C2c2ccccc2)cc1` (stereo not given), the manual score was 0 (inactive). In the case of `O=C(N1CCCCC1)N1CCN(C(=O)N(c2ccccc2)c2ccccc2)CC1` it was 0 (inactive); in that of `CC1CCN(c2ncccc2C(=O)O)CC1`, 0 (inactive); in that of `Cc1ccc(NC(=O)CSc2nccn2C)cc1S(=O)(=O)N1CCOCC1`, 0 (inactive). Consider `CC(C)CCNC(=O)C(C)N(C(=O)Cn1nnc(-c2ccc(F)cc2)n1)C1CCCC1` (stereo not given), for which the manual score was 0 (inactive). On to `Fc1ccc2nc(Nc3nc4c(F)cc(F)cc4s3)sc2c1`, for which the manual score is 1 (active). `CCOC(=O)Cn1c(=O)oc2cc(S(=O)(=O)NCCCc3ccccc3)ccc21`: the manual score is 0 (inactive). In the case of `CC(=O)c1ccc(N2CCCC2)c(F)c1` it was 0 (inactive); in that of `COC(=O)c1ccccc1NC(=S)NC(=O)c1ccccc1`, 1 (active).

Consider `CCCCn1c(=S)[nH]c2c(oc3ccc(Cl)cc32)c1=O`, for which the manual score is 1 (active). For `COc1ccc(-c2onc(C)c2-c2ccc(C(=O)OC(C)C)o2)c(O)c1`, the manual score was 0 (inactive). For the compound `CC1Cc2nc(SCC(=O)Nc3nc4ccccc4s3)n(C)c(=O)c2S1` (stereo not given), the manual score was -1 (active). Turning to `O=C(CN1C(=O)c2cccc3cccc(c23)C1=O)N1CCN(c2ccccn2)CC1`, the manual score was 3 (inactive). As to `Cc1ccc(SC(C)C(=O)Nc2ccc(S(=O)(=O)N3CCOCC3)cc2)cc1` (stereo not given), the manual score is 0 (inactive). For `Cc1cc(NC(=O)Nc2ccccc2)n(-c2ccccc2)n1`, the manual score is 0 (inactive). On to `COc1cc(OC)cc(C(=O)NC(=S)N2CCN(c3ccc(C(F)(F)F)cc3[N+](=O)[O-])CC2)c1`, for which the manual score was 1 (active).

As to `CCCCCCn1cnc2c(c1=O)c1nc3ccccc3nc1n2/N=C/c1ccco1`, the manual score was 0 (inactive). With `COc1cc(NC(=O)CCn2c(=O)[nH]c3ccsc3c2=O)cc(OC)c1`, the manual score is 0 (inactive). Next, `Cc1cccc(S(=O)(=O)Nc2cccc3c2C(=O)c2ccccc2-3)c1`: 1 (active).

For the compound `CCn1c(-c2cc3c(C(F)(F)F)nn(C)c3s2)n[nH]c1=S`, the manual score is 0 (inactive). Take `COc1ccc2cc(C(=O)NCC(=O)O)sc(=O)c2c1OC`: the manual score was 0 (inactive). Regarding `Cc1nnc(NC(=O)c2ccco2)s1`, the manual score is 0 (inactive). Consider `CCOc1ccc(-c2nnc(NC(=O)c3ccc(OCC(C)C)c(OC)c3)o2)cc1`, for which the manual score was 1 (active). For the compound `CC(=O)/C(=N\Nc1ccc(Cl)cc1Cl)Sc1cccc2cccnc12`, the manual score is 1 (active). For the compound `O=C1/C(=C/c2ccc(N3CCCC3)cc2)NC(=S)N1C1CC1`, the manual score was 3 (inactive).

Consider `O=C(c1cc(-c2ccccc2)on1)N1CCCC1`, for which the manual score was 0 (inactive). Consider `CCn1c(O)c(N=NC(=O)CNc2cccc(C)c2)c2ccccc21`, for which the manual score was 1 (active). On to `CCCCCC/C(C)=C1/SC(=S)NC1=O`, for which the manual score was 1 (active). Turning to `CC1CC(C)CN(C(=S)Nc2ccc(SC(F)F)cc2)C1` (stereo not given), the manual score is 0 (inactive). As for `O=C(O)CC/C(=C\c1cc([N+](=O)[O-])ccc1Cl)c1nc2ccccc2s1`, the manual score was -1 (active).

With `Cc1cccc(C)c1NC(=S)NC(=O)c1ccccc1F`, the manual score was 1 (active).

Turning to `O=C(c1ccc(CS(=O)(=O)c2ccc(Br)cc2)o1)N1CCN(c2ncccn2)CC1`, the manual score was 0 (inactive).

For `CCOC(=O)N1CCC(n2c(=S)[nH]c3ccccc3c2=O)CC1`, the manual score is 1 (active). Consider `O=C(c1ccc2nccnc2c1)N1CCN(Cc2ccc3c(c2)OCO3)CC1`, for which the manual score was 0 (inactive). As to `CCC1CCCCN1C(=O)c1cc2cc(Br)ccc2oc1=O` (stereo not given), the manual score was 0 (inactive).

With `CC(C)N(Cc1nc(-c2ccccc2)no1)C(=O)CSc1ccccc1`, the manual score was 0 (inactive). As to `COc1ccccc1N1CCN(C(=O)CCn2c(=O)[nH]c3ccsc3c2=O)CC1`, the manual score is 0 (inactive).

With `O=C(c1cc2nc(-c3ccccc3)cc(-c3ccccc3)n2n1)N1CCN(C(=O)c2ccco2)CC1`, the manual score is -0.5 (inactive).

As for `CCN(CC)S(=O)(=O)c1cccc(S(=O)(=O)c2cccc(S(=O)(=O)N(CC)CC)c2)c1`, the manual score is 0 (inactive). Next, `CCOC(=O)CSc1nc2ccc(Nc3nc(N4CCOCC4)nc(N4CCOCC4)n3)cc2s1`: 0 (inactive); `COc1ccc(NC(=O)Nc2cc(C)ccc2OC)cc1`: 0 (inactive). On to `O=C(Nc1nc(=O)c2ccccc2s1)c1ccc(Cl)cc1`, for which the manual score is 1 (active). For `CC(/C=N/n1c(-c2ccccc2)n[nH]c1=S)=C\c1ccco1`, the manual score was 1 (active). Next, `CCC(=O)N1CCN(c2ccccc2NC(=O)COc2cccc(C)c2)CC1`: -1 (active); `CCCOC(=O)c1ccc(NC(=O)c2ccoc2C)cc1`: 0 (inactive).

As to `Cn1c(NCc2cccc(Br)c2)nc2ccccc21`, the manual score was 0 (inactive). Regarding `O=c1[nH]c2ccccc2n1CCC1CCCCC1`, the manual score was 0 (inactive). On to `Cc1cc(C(=O)CSc2nnc(-c3ccncc3)n2-c2ccccc2)c(C)n1C`, for which the manual score was 0 (inactive). Next, `COc1cc(/C=C2/SC(=S)NC2=O)ccc1OS(=O)(=O)c1ccc(C)cc1`: 1 (active); `CN(C(=S)NC(=O)CCCOc1ccc(Cl)cc1Cl)c1ccccc1`: 1 (active). With `CN1CCN(C(=O)Nc2cccc3ccccc23)CC1`, the manual score is 0 (inactive). Regarding `Cc1ccc2cccc(NC(=S)NC(=O)c3ccn(C)n3)c2n1`, the manual score is 0 (inactive). In the case of `COc1ccc(C(=O)Nc2ccc(Oc3ncnc4sc(-c5ccccc5)cc34)cc2)cc1OC`, the manual score is 0 (inactive). Consider `C/C(=N\O)C(C)NC(=O)c1ccccc1` (stereo not given), for which the manual score is 0 (inactive).

Consider `Cc1ccc2nc(NC(=S)NC(=O)c3cccs3)sc2c1`, for which the manual score was 0.5 (inactive). Turning to `COC(=O)C1=NN(C(=O)c2ccc(C)cc2)C(O)(c2ccc(Cl)cc2)C1` (stereo not given), the manual score was 1 (active). For `CCn1nc(C(=O)OCC(=O)c2c[nH]c3ccccc23)c2ccccc2c1=O`, the manual score is -1 (active).

As to `Cc1ccc(C(=O)NNC(=S)NC(=O)c2ccc(Cl)cc2Cl)cc1`, the manual score was 1 (active). For the compound `O=C(CCc1nc(-c2ccccc2F)no1)NCCN1CCN(Cc2ccccc2)CC1`, the manual score is 0 (inactive). As for `Cc1ccccc1Cn1c(-c2cncs2)nc2ccccc21`, the manual score is 0 (inactive). As to `COc1ccccc1NC(=O)c1ccc(S(=O)(=O)N2CCCC2)cc1`, the manual score was 0 (inactive). As for `Cc1ccc(OCC(=O)N/N=C/c2cccn2C)cc1`, the manual score is 0 (inactive).

In the case of `CCCCn1c(N)c(C(=S)NC(=O)CC(C)(C)C)c(=O)n(C)c1=O`, the manual score was 1 (active). As to `COc1cccc(NC(=O)NCCCSC2CCCCC2)c1`, the manual score is 0 (inactive). Next, `CC(=O)c1c(C)[nH]c(C(=O)COc2cc(C)cc(C)c2)c1C`: 0 (inactive); `Cc1ccccc1C(=O)NC(=S)NCCc1ccccc1`: 0 (inactive); `Cc1ccc(NC(=O)COC(=O)/C=C/c2ccco2)cc1S(=O)(=O)N(C)C`: 0 (inactive).

For `COc1ccc(Nc2nc(C)cc(C)c2C#N)cc1OC`, the manual score is 0 (inactive). Turning to `CC(C)CC(=O)CN1C(=O)C2(OCCO2)c2ccccc21`, the manual score is 0 (inactive). Next, `O=C(CSc1nc2ccccc2[nH]1)NC1CCCc2ccccc21` (stereo not given): 0 (inactive). `COc1ccc2cc(Br)ccc2c1CC(=O)NC1CC(C)(C)NC(C)(C)C1`: the manual score was 0 (inactive).

Take `CCOC(=O)Cc1csc(NC(=S)NC(=O)c2ccc(C)cc2)n1`: the manual score was 1 (active).

For the compound `CSCSC1=C(C#N)C(c2ccccc2Cl)C(C(C)=O)=C(C)N1` (stereo not given), the manual score is -1 (active). Consider `COc1ccc(C)cc1S(=O)(=O)Nc1cccc(Cl)c1Cl`, for which the manual score is 0.5 (inactive). Next, `CC(C)CC(=O)Nc1ccccc1-c1nnn(CC(=O)N2CCc3ccccc3C2)n1`: 0 (inactive); `O=C(NNC(=S)Nc1cccc(C(F)(F)F)c1)c1cccc(Cl)c1`: 0 (inactive); `COc1ccc(C(=O)NC(=S)N2CCCCC2)cc1`: 1 (active). With `Cc1ccc(-n2c(CSc3nc(C)cc(C)n3)nnc2SCC(=O)NCc2ccco2)cc1`, the manual score was 0 (inactive). Turning to `CCc1cccc(NC(=O)CCSCCC(=O)Nc2cccc(CC)c2)c1`, the manual score is 0 (inactive).

With `C=CCNC(=O)NC(=S)c1ccccc1`, the manual score is 1 (active). With `CCCc1cc(-c2n[nH]c(=S)n2CC(C)C)cs1`, the manual score is 1 (active). With `CCCCCCCC1CC(CSc2ncn[nH]2)OC1=O` (stereo not given), the manual score is 0 (inactive).

For `O=C(NC(=S)NCc1ccccc1)c1ccccc1F`, the manual score was 1 (active). With `COc1cc(NC(=O)C(=O)NNC(=O)C2CCCCC2)c(OC)cc1Cl`, the manual score was 1 (active).

Consider `Clc1cccc(-c2ccc(/C=N/n3cnnc3)o2)c1Cl`, for which the manual score is 0 (inactive). For the compound `COC(=O)c1ccccc1NC(=S)NC(=O)c1ccc(C)cc1`, the manual score was 1 (active).

As for `CCCCn1c(NC(=S)Nc2ccccc2)nc2ccccc21`, the manual score was 1 (active). In the case of `CCCCOC(=O)c1ccc(NC(=S)NC(=O)c2c(Cl)cnn2C)cc1` it was 0.5 (inactive); in that of `O=C(CCc1ccccc1)NNC(=S)NC(=O)c1ccc(Cl)cc1`, 1 (active); in that of `CCOC(=O)CSc1nc2c(sc3ccccc32)c(=O)n1CCCN1CCOCC1`, 0 (inactive).

With `CC(=O)c1cccc(NC(=S)NC(=O)c2cccc(C)c2)c1`, the manual score was 0.5 (inactive). In the case of `C=CCNCc1cccn1-c1sc2c(c1C#N)CCCC2` it was 0 (inactive); in that of `O=c1[nH]c(NCCO)nc2c1C1(CCCCC1)Cc1ccccc1-2`, 0 (inactive). For the compound `Cc1cc(CC(C)C)n(-c2nc3ccccc3c(=O)n2OCC(N)=O)n1`, the manual score is 0 (inactive). With `CC12CCC(C(=O)N(CSC(=S)N/N=C\c3ccccc3O)C1=O)C2(C)C` (stereo not given), the manual score is 1 (active). As for `O=c1c2ccccc2nc(SCc2cn3ccsc3n2)n1-c1ccc(F)cc1`, the manual score was -1 (active). For the compound `O=C(c1oc(=O)c2ccccc2c1-c1ccccc1)N1CCN(C2CCCCC2)CC1`, the manual score was 0 (inactive).
